Assay outcomes deposited in PubChem BioAssay by several laboratories.
ERa SRC1 inh = blocks coactivator binding to human estrogen receptor alpha | TR-FRET ER-alpha LBD / SRC-1 peptide, estradiol-bound | inhibition, % at 25.6 µM | 1.7% of 86,000 active | AID 629; in the data active = inhibition above about 50%;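 note: 0% = receptor plus peptide control and 100% = peptide only without receptor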
ERa SRC1 pot = ER-alpha (human) coactivator binding potentiation; P03372; TR-FRET ERalpha-LBD/SRC-Cy5 coactivator binding, 2 h; 100 = basal binding, no effect; coactivator binding (% of control), % at 25.6 µM; 1.3% of 86,000 active; AID 639; in the data active = activity above about 200%;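 note: binding measured in presence of low estradiol as agonist stimulus; 0% = peptide alone without receptor and 100% = receptor with peptide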
Smad3 FoxH1 inh = inhibitors of human Smad3 transcription factor binding; P84022; TR-FRET Smad3/Dy647-FoxH1 peptide binding, europium anti-His; inhibition, % at 25 µM; 0.29% of 88,000 active; AID 630;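 active = compounds that reduce the energy-transfer binding signal between the protein and its labelled peptide by more than half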;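 note: 0% = Smad3 plus labelled peptide maximal FRET and 100% = peptide-only background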
MRP reversal = reverses drug resistance mediated by MRP. H69AR cells + 2 uM doxorubicin, CellTiter-Glo, 72 h. differential viability (reversal), % at 10 µM. 0.04% of 85,000 active. AID 602;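 active = viability drop by adding the cancer drug above about 55%, with treated viability meeting a 40% cutoff, limit read from the data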;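 note: viability without doxorubicin minus viability with 2 µM doxorubicin for each compound; larger differential means the compound sensitizes cells more to doxorubicin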
MRP-1 activ = activators of MRP-1; H69AR cells + doxorubicin, viability rescue, CellTiter-Glo; viability increase, % at 10 µM; 0.61% of 140,000 active; AID 799;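 active = viability gain under doxorubicin at or above a set limit, the compound median plus 3 SD, cut at about 4.7% in these data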;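 note: MRP-1 overexpressing cells given doxorubicin 25 µM after compound pretreatment; 18-22 h compound pretreatment then 72 h with doxorubicin before readout; 0% = doxorubicin-only wells and 100% = vehicle-treated cells without doxorubicin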
ERb SRC1 inh = blocks coactivator binding to human estrogen receptor beta. 1.3% of 86,000 active. inhibition, % at 25.6 µM. AID 633. TR-FRET ER-beta LBD / SRC1-Cy5 peptide binding; receptor agonist-loaded with 1 µM estradiol. Q92731;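 active = compounds whose percent inhibition of the receptor-coactivator binding signal exceeds about 50% in the single-dose screen, limit read from the data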;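 note: 0% = receptor plus peptide wells without compound and 100% = peptide-only wells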
Target sequence (Q92731 whole entry, looked up, the tested form may be a part): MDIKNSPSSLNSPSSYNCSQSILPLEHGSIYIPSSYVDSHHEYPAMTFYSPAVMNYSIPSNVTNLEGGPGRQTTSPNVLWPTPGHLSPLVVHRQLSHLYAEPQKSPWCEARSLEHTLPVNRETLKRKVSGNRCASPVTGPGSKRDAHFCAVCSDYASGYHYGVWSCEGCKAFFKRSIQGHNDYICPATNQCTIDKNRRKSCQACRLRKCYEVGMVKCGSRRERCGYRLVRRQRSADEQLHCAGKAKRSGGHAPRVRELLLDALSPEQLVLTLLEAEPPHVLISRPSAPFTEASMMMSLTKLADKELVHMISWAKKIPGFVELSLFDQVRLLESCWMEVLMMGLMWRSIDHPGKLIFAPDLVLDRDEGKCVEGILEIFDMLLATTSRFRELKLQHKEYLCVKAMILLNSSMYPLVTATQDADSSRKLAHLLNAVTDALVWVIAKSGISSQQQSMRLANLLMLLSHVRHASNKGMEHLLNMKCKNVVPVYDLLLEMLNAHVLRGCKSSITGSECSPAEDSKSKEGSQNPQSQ
* marks the source's active call; other numbers are inactive results; [ ] = dose if it differs, or a comment. Shown are actives, neighbours in structure and some others; about 2.9% of the full set was active somewhere.

Results for C[C@@H](CCC[C@@H]1SC[C@H]2NC(=O)N[C@@H]12)C(=O)O ?
Smad3 FoxH1 inh: 7

Results for CSc1ccc(S(=O)(=O)Nc2c(C)cccc2C)cc1 ?
ERa SRC1 inh: 55*; ERa SRC1 pot: 41; Smad3 FoxH1 inh: 10; MRP reversal: 11; MRP-1 activ: -3; ERb SRC1 inh: 30

Results for O=C1N=C(N2CCN(c3ccccc3)CC2)S/C1=C/c1cccs1 ?
MRP-1 activ: -1

What do the screens show for `O=S(=O)(c1ccc(Oc2ccc(-c3nnco3)cc2)nc1)N1CCC(Cc2ccccc2)CC1`?
ERa SRC1 inh: 75*[fluorescence artefact?]; ERa SRC1 pot: 99; Smad3 FoxH1 inh: 20; MRP reversal: -12; MRP-1 activ: -1; ERb SRC1 inh: 31

How did O=[N+]([O-])c1ccc2c(N=Nc3ccc4ccccc4c3O)c(O)cc(S(=O)(=O)O)c2c1 do in these assays?
Smad3 FoxH1 inh: 72*

Results for O=C(CSc1ncnc2c1oc1ccccc12)Nc1ccccc1F ?
ERa SRC1 inh: 47; ERa SRC1 pot: 406*[fluorescence artefact?]; Smad3 FoxH1 inh: 48; MRP reversal: 7; MRP-1 activ: -1; ERb SRC1 inh: 55*[fluorescence artefact?]

How did Cc1cccc(N2CCN(S(=O)(=O)c3cccc4nonc34)CC2)c1C do in these assays?
MRP-1 activ: 1

Results for COc1ccc(C(C)=O)cc1COC(=O)c1ccc(OCc2c(C)noc2C)cc1 ?
ERa SRC1 inh: 55*[fluorescence artefact?]; ERa SRC1 pot: 277*; Smad3 FoxH1 inh: -27; MRP reversal: -14; MRP-1 activ: 0; ERb SRC1 inh: 42

How did Cc1[nH]n(C(C)(C)C)c(=O)c1Sc1ccccc1 do in these assays?
ERa SRC1 inh: -13; ERa SRC1 pot: 120; Smad3 FoxH1 inh: -1; MRP reversal: 12; MRP-1 activ: -3; ERb SRC1 inh: -15

What do the screens show for `CCOC(=O)c1c(-c2cccs2)csc1NC(C)=O`?
ERa SRC1 inh: -9; ERa SRC1 pot: 104; Smad3 FoxH1 inh: 5; MRP reversal: 15; MRP-1 activ: 0; ERb SRC1 inh: -10

What do the screens show for `O=C(OCC(=O)N1CCCC1)c1cncc(Br)c1`?
ERa SRC1 inh: -1; ERa SRC1 pot: 101; Smad3 FoxH1 inh: 2; MRP reversal: -7; MRP-1 activ: -1; ERb SRC1 inh: 55*

What do the screens show for `Cc1ccc(N=Cc2c(O)n(-c3ccc4c(c3)OCO4)c(=O)c3ccccc23)cc1`?
ERa SRC1 inh: 69*; ERa SRC1 pot: 31; Smad3 FoxH1 inh: -10; MRP reversal: -3; MRP-1 activ: -3; ERb SRC1 inh: 34

Results for c1cc2c(cc1C(N1CCNCC1)N1CCNCC1)OCO2 ?
Smad3 FoxH1 inh: -12

Results for O=C(O)c1ccccc1C(=O)Nc1cc2c(cc1Br)-c1ccccc1C2=O ?
Smad3 FoxH1 inh: 101*

Results for O[C@]1(c2ccccc2)c2ccccc2NC2=NCCN21 ?
Smad3 FoxH1 inh: -2

What do the screens show for `O=C(O)CCCNC(=O)OCc1ccccc1`?
ERa SRC1 inh: -5; ERa SRC1 pot: 108; Smad3 FoxH1 inh: 12; MRP reversal: 0; MRP-1 activ: -2; ERb SRC1 inh: -4

What do the screens show for `O=C1C2=C(Nc3cc([N+](=O)[O-])ccc3N2)O[C@H]1c1ccc([C@H]2OC3=C(Nc4ccc([N+](=O)[O-])cc4N3)C2=O)cc1`?
Smad3 FoxH1 inh: 26

Results for O=C(O)[C@@H]1[C@H](C(=O)NCc2ccccn2)[C@@H]2C=C[C@H]1O2 ?
Smad3 FoxH1 inh: -2

What do the screens show for `Cc1ccc(O)c(C2=Nc3ccccc3N=C(c3ccco3)C2)c1`?
ERa SRC1 inh: 34; ERa SRC1 pot: 228*[fluorescence artefact?]; Smad3 FoxH1 inh: 41; MRP reversal: -12; MRP-1 activ: -2; ERb SRC1 inh: 41

How did COc1ccc(/C=N/Nc2nc(-c3ccc(Cl)cc3)cc(C(F)(F)F)n2)cc1OC do in these assays?
MRP-1 activ: 5.6*

What do the screens show for `Cc1noc(C)c1COC(=O)c1cc2c3ccccc3n(C)c2s1`?
ERa SRC1 inh: -80; ERa SRC1 pot: 751*; Smad3 FoxH1 inh: 6; MRP reversal: -6; MRP-1 activ: 0; ERb SRC1 inh: -49

What do the screens show for `C=CCc1c(C)nc(C)nc1N/N=C/c1ccccc1`?
ERa SRC1 inh: 1; ERa SRC1 pot: 94; Smad3 FoxH1 inh: -2; MRP reversal: 15; MRP-1 activ: 0; ERb SRC1 inh: 0

Results for Cc1cc(NC(=O)CS(=O)(=O)c2cn(Cc3ccccc3Cl)c3ccccc23)no1 ?
ERa SRC1 inh: 15; ERa SRC1 pot: 660*[fluorescence artefact?]; Smad3 FoxH1 inh: -6; MRP reversal: -7; MRP-1 activ: -1; ERb SRC1 inh: 14

Results for CCSc1nnc(NC(=O)c2ccccc2)s1 ?
MRP-1 activ: 0

Results for COc1cc(NC(=O)c2cccs2)c(C(=O)OCC(=O)NC(=O)NC(C)(C)C)cc1OC ?
ERa SRC1 inh: 16; ERa SRC1 pot: 101; Smad3 FoxH1 inh: -12; MRP reversal: 27; MRP-1 activ: 0; ERb SRC1 inh: 75*

Results for C[C@H](Oc1ccc(Oc2cnc3ccc(Cl)cc3n2)cc1)C(=O)O ?
Smad3 FoxH1 inh: 4

What do the screens show for `O=C(c1ccco1)N1CCN(c2nc(C3CC3)nc3c2nnn3Cc2ccccc2Cl)CC1`?
ERa SRC1 inh: -14; ERa SRC1 pot: 89; Smad3 FoxH1 inh: 2; MRP reversal: -6; MRP-1 activ: 7.0*; ERb SRC1 inh: -17

What do the screens show for `O=C(Nc1ccc(C2CC2(Cl)Cl)cc1)c1ccccc1Br` (centres undefined)?
MRP-1 activ: 11*

What do the screens show for `COc1ccc(CCNC(=O)CSCc2ccc(Cl)cc2)cc1OC`?
MRP-1 activ: 5.0*

How did CNC(=O)C1CC(=O)N(CCc2ccc(OC)cc2)C(=Nc2ccc(OC)cc2)S1 (centres undefined) do in these assays?
ERa SRC1 inh: -3; ERa SRC1 pot: 103; Smad3 FoxH1 inh: -2; MRP reversal: 6; MRP-1 activ: -2; ERb SRC1 inh: -5

How did Cc1ccc(-c2nc(NCc3ccco3)c3ccccc3n2)cc1 do in these assays?
MRP-1 activ: -2
